# Inconclusive results are not listed. Entries that show only a call come without a potency. Calls of active or inactive are those of the source. Unless noted, calls follow the shape of the full dose curve.
# Assay: qHTS assay to identify small molecule agonists of the hypoxia (HIF-1) signaling pathway (AID 1224846; active = well fitted activation curve with a large enough effect in the signal ratio in the repeat runs, not every such curve was filed as active; the % refers to the signal ratio)
# Conditions: HRE-bla ME-180 cells, beta-lactamase ratio, 17 h; series mostly up to 76.8 µM
# Outline: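 ME-180 HRE-bla reporter cells; compounds in DMSO, 17 h at 37C; read-out beta-lactamase via CCF4-AM FRET.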
SMILES,outcome,activation
CC(CC(=O)O)CC(C)(C)C (stereo unspecified),inactive,
Nc1ccc(/C=C/c2ccc(N)cc2S(=O)(=O)O)c(S(=O)(=O)O)c1,,-0.978% [at 0.291 µM] (inactive)
CC(C)C(=O)c1ccccc1,inactive,
CC(Cl)COP(=O)(OCC(C)Cl)OCC(C)Cl (stereo unspecified),inactive,
CN(C)CCOCCN(C)CCO,inactive,
CC(=O)OC(C)c1ccccc1 (stereo unspecified),inactive,
C=CCOCC(CO)(COCC=C)COCC=C,inactive,
Cc1ncc([N+](=O)[O-])n1CC(O)CCl (stereo unspecified),inactive,
CCN(CCO)c1cccc(C)c1,inactive,
CN=C(NC#N)NCCSCc1csc(N=C(N)N)n1,inactive,
CC1CCC(C(C)(C)S)C(=O)C1 (stereo unspecified),inactive,
O=CN1CCOCC1,inactive,
Cc1c(C(C)C)c(=O)n(-c2ccccc2)n1C,inactive,
CCCCCCCCCCCCCCCCCCN(C)C,inactive,
CCN(CCC#N)c1ccccc1,inactive,
O=C(CN1CCN(Cc2ccc3c(c2)OCO3)CC1)N1c2ccccc2Sc2ccccc21,inactive,
O=c1[nH]c(=O)c2ccccc2o1,inactive,
CCC1COC(=O)O1 (stereo unspecified),inactive,
O=C(COCCOCCOCC(=O)Nc1c(I)cc(I)c(C(=O)O)c1I)Nc1c(I)cc(I)c(C(=O)O)c1I,inactive,
C=CCOc1c(Br)cc(Br)cc1Br,inactive,
NC(=O)NC(=O)Cc1ccccc1,inactive,
FC(F)(F)/C(=N\OCC1OCCO1)c1ccc(Cl)cc1,inactive,
CCOc1ccc(NC(=O)OC(C)C)cc1OCC,inactive,
CC(=O)/C=C/c1ccco1,inactive,
CCCCCCCCC(=O)OCC,inactive,
CCCCCCCCCCCCCCCCI,,0.543% [at 15.8 µM] (inactive)

# Assay: qHTS assay to identify small molecule agonists of H2AX - cell viability counter screen (AID 1224847); also: top concentration of the series differs between compounds; nearly all actives have a fitted effect of over 30% in size
# Conditions: CHO-K1 viability, CellTiter-Glo luminescence, 3 h; series mostly up to 154 µM
# Outline: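 We seed wild-type CHO-K1 cells overnight, treat them for 3 hr at 37C with compounds in 15-concentration series, and quantify remaining viability by CellTiter-Glo luminescence.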
SMILES,Potency,"activity change, negative = cytotoxicity"
CC(CC(=O)O)CC(C)(C)C (stereo unspecified),inactive,
Nc1ccc(/C=C/c2ccc(N)cc2S(=O)(=O)O)c(S(=O)(=O)O)c1,,3.7% [at 0.582 µM] (inactive)
COc1ccc(NS(=O)(=O)c2ccc(N)cc2)nn1,inactive,
CCCCCCCCCCCCC1CO1 (stereo unspecified),inactive,
CCCCCCCCCCC,inactive,
CC(Cl)COP(=O)(OCC(C)Cl)OCC(C)Cl (stereo unspecified),inactive,
CN(C)CCOCCN(C)CCO,inactive,
CC(C)(CO)[C@@H](O)C(=O)NCCCO,inactive,
CC(=O)OC(C)c1ccccc1 (stereo unspecified),inactive,
Cc1ncc([N+](=O)[O-])n1CC(O)CCl (stereo unspecified),inactive,
CCCCC(CC)COC(=O)c1ccccc1 (stereo unspecified),inactive,
CCN(CCO)c1cccc(C)c1,inactive,
CN=C(NC#N)NCCSCc1csc(N=C(N)N)n1,inactive,
CC1CCC(C(C)(C)S)C(=O)C1 (stereo unspecified),inactive,
Cc1c(C(C)C)c(=O)n(-c2ccccc2)n1C,inactive,
CCCCCCCCCCCCCCCCCCN(C)C,inactive,
O=C(O)CCNC(=O)c1ccccc1,inactive,
COc1ccc(OC)c(NC(=O)CC(C)=O)c1,inactive,
CCN(CCC#N)c1ccccc1,inactive,
O=C(CN1CCN(Cc2ccc3c(c2)OCO3)CC1)N1c2ccccc2Sc2ccccc21,inactive,
O=C(O)c1ccccc1C(=O)Nc1ccc(S(=O)(=O)Nc2nccs2)cc1,inactive,
CCC1COC(=O)O1 (stereo unspecified),inactive,
C=CCOc1cc(Cl)ccc1C(=O)NCCN(CC)CC,inactive,
O=C(COCCOCCOCC(=O)Nc1c(I)cc(I)c(C(=O)O)c1I)Nc1c(I)cc(I)c(C(=O)O)c1I,inactive,
NC(=O)NC(=O)Cc1ccccc1,inactive,
FC(F)(F)/C(=N\OCC1OCCO1)c1ccc(Cl)cc1,inactive,
CC(=O)/C=C/c1ccco1,inactive,
CCC(=O)OCCC(C)CCC=C(C)C (stereo unspecified),inactive,
CCCCCCCCC(=O)OCC,inactive,
CCCCCCCCCCCCCCCCI,,-0.0372% [at 31.6 µM] (inactive)

# Assay: qHTS assay to identify small molecule antagonists of the estrogen related receptor (ERR) signaling pathway from Tox21 library (AID 1224848; active = well fitted inhibition curve with a large enough effect in the repeat runs; also: nearly all actives have a fitted effect of over 50% in size; also: potency is read from the fitted curve at half-maximal effect)
# Conditions: ERR reporter cell line, luciferase antagonist mode, 18 h; series mostly up to 92.4 µM
# Outline: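 First, 2,000 ERR cells per well were plated and held 6 h at 37 C/5% CO2. Next, compounds in DMSO were pinned in and left 18 h at 37 C. Finally, ONE-Glo was added and luminescence read after 30 min at room temperature.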
SMILES,"activity, negative = inhibition",Potency
Nc1ccc(/C=C/c2ccc(N)cc2S(=O)(=O)O)c(S(=O)(=O)O)c1,4.28% [at 0.349 µM] (inactive),
COc1ccc(NS(=O)(=O)c2ccc(N)cc2)nn1,,inactive
CC(C)C(=O)c1ccccc1,,inactive
CCCCCCCCCCC,,inactive
CC(Cl)COP(=O)(OCC(C)Cl)OCC(C)Cl (stereo unspecified),,inactive
CN(C)CCOCCN(C)CCO,,inactive
CC(C)(CO)[C@@H](O)C(=O)NCCCO,,inactive
C=CCOCC(CO)(COCC=C)COCC=C,,inactive
Cc1ncc([N+](=O)[O-])n1CC(O)CCl (stereo unspecified),,inactive
CCN(CCO)c1cccc(C)c1,,inactive
CN=C(NC#N)NCCSCc1csc(N=C(N)N)n1,,inactive
CC1CCC(C(C)(C)S)C(=O)C1 (stereo unspecified),,inactive
O=CN1CCOCC1,,inactive
Cc1c(C(C)C)c(=O)n(-c2ccccc2)n1C,,inactive
CCCCCCCCCCCCCCCCCCN(C)C,,inactive
O=C(O)CCNC(=O)c1ccccc1,,inactive
O=c1[nH]c(=O)c2ccccc2o1,,inactive
CCC1COC(=O)O1 (stereo unspecified),,inactive
Cc1cccc(NC(=S)N(C)C)c1,,48.6 µM (active)
O=C(COCCOCCOCC(=O)Nc1c(I)cc(I)c(C(=O)O)c1I)Nc1c(I)cc(I)c(C(=O)O)c1I,,inactive
C=CCOc1c(Br)cc(Br)cc1Br,,inactive
NC(=O)NC(=O)Cc1ccccc1,,inactive
CC(=O)/C=C/c1ccco1,,inactive
CCCCCCCCC(=O)OCC,,inactive
CCCCCCCCCCCCCCCCI,4.33% [at 19 µM] (inactive),

# — PubChem BioAssay (Tox21)
